This is an account of results in PubChem BioAssay.

The structures appear in SMILES notation. Calls of active or inactive are those of the source.

Chain of Homeobox protein Hox-A13 (Mus musculus) (Q62424 whole entry, looked up): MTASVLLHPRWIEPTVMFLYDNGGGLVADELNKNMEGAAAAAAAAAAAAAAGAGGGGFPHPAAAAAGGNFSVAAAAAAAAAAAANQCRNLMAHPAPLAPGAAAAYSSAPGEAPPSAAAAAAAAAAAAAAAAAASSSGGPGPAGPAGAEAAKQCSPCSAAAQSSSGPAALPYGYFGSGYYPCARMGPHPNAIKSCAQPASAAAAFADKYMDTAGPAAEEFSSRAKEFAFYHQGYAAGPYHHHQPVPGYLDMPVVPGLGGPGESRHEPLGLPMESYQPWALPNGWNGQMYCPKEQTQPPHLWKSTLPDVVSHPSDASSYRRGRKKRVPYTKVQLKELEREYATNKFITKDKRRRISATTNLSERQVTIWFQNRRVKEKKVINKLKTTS

Tested on in one experiment: not listed separately
Nature of the experiment: Plasmodium falciparum growth inhibition, primary screen, strain 3D7, DAPI fluorescence, 100 nL (AID 1184).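 Also: parasites grown inside human red blood cells in medium with human serum.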 Conditions: P. falciparum 3D7 growth, 3 d, higher = more signal.
Compound `COc1cc(NN2C(C(O)c3ccc(I)cc3)C=CC3C(=O)N(C)C(=O)C32)cc(OC)c1OC` (stereo not drawn) returned a z-score of -0.336.

`C=CCC(OC(C)=O)[C@@H]1[C@@H](N(Cc2cccc3ccccc23)C(=O)Cc2ccc(F)cc2)c2cc(OCCCO)ccc2N1C(=O)Cc1ccc(OC)cc1` (stereo partly drawn): the z-score is -1.64. In turn, `C=CCOC(=O)[C@@H]1[C@H]2C(=O)O[C@H](c3ccccc3)[C@H](c3ccccc3)N2[C@H](c2ccc(OCCOC(=O)[C@H]3C[C@H]4C(=O)N[C@@H](Cc5ccccc5)C(=O)N4[C@H]3c3cccc(OCCO)c3)cc2)[C@@]12C(=O)Nc1ccc(I)cc12` registered a z-score of 0.143. Consider `CC(C)c1ccc(NN2C(C(O)c3cccs3)C=CC3C(=O)N(c4ccccc4)C(=O)C32)cc1` (stereo not drawn), for which the z-score was -0.512. For `CC1CC/C=C\[C@H]2OC34C=CCN(Cc5ccccc5)C(=O)[C@H]3N(CCO)C(=O)[C@@H]4C2C(=O)O1` (stereo partly drawn), the z-score was -1.56. Take `COCCOC(=O)N1C(=O)[C@@]2(c3cc(C#CC4(O)CCCCCC4)ccc31)[C@H](C(=O)N1CCc3cc(OC)c(OC)cc3C1)[C@H]1C(=O)O[C@H](c3ccccc3)[C@H](c3ccccc3)N1[C@@H]2c1ccccc1OCCO`: the z-score was -1.99. Turning to `COc1ccc([Si](C)(C)[C@H]2[C@H](CC(=O)N3CCC[C@H]3CO)O[C@@]3(C(=O)N(Cc4ccc(N5C(=O)c6cccc7cccc5c67)cc4)c4ccccc43)[C@@H]2C)cc1`, the z-score is -1.95. `C=C(C(=O)CC[C@H](OC(=O)c1cccnc1)c1ccc(OCCO)cc1)C(C)C` returned a z-score of -2.02. The same measure, in the same setting: to `COC(=O)[C@@]1(Cc2ccccc2)[C@H]2c3cc(C(=O)N4CCCC4)n(CCO)c3C[C@H]2CN1C(=O)c1ccccc1` belongs -1.29; to `C=CCNC(=O)[C@H]1[C@@H]2C(=O)O[C@@H](c3ccccc3)[C@@H](c3ccccc3)N2[C@@H](c2ccc(OCCO)cc2)[C@]12C(=O)N(C(=O)OCCOC)c1ccc(C#CC3=CCCCC3)cc12`, -2.22; to `O=C1C2C=CC(C(O)c3cccc4ccccc34)N(Nc3ccccc3)C2C(=O)N1c1ccccc1` (stereo not drawn), -0.176. As to `Cc1ccc(S[C@]2(C(=O)O)CC(=O)N(C3CCCCC3)[C@@H]2c2ccc(CO)cc2)cc1`, the z-score was 0.756. `CC(=O)NCCCC[C@@H]1NC(=O)[C@H]2C[C@@H](C(=O)NCCCCCN)[C@@H](c3cccc(OCCO)c3)N2C1=O` registered a z-score of 0.184. `C=C(CCCC)/C(=C/C[C@@H](OC(=O)c1ccncc1)c1ccccc1OCCO)c1cc(C(=O)OC)ccc1OC` showed a z-score of -2.98. `C=CC[C@]1(C(=O)N2CCOCC2)N=C(c2ccc(OCCCO)cc2)O[C@H]1c1ccccc1CN=[N+]=[N-]`: the z-score was -2.33. Consider `C=C(C)[C@@H]1CC=C(C(O)C2C=CC3C(=O)N(C4CCCCC4)C(=O)C3N2Nc2ccc(OC)cc2)CC1` (stereo partly drawn), for which the z-score is -0.409. For the compound `CC1(C)[C@@H]2CC(C(O)C3C=CC4C(=O)N(c5ccccc5)C(=O)C4N3Nc3ccccc3F)=C[C@@H]1C2` (stereo partly drawn), the z-score was -0.59.

Regarding `[N-]=[N+]=NCc1ccccc1[C@H]1OC(c2ccc(OCCCO)cc2)=N[C@@]1(Cc1ccccc1N=[N+]=[N-])C(=O)N1CCCCC1`, the z-score is -2.15. As to `CC(C)N1CC=CC23O[C@@H]4C=CCOC(=O)[C@@H]4[C@H]2C(=O)N(CCCCCCO)[C@@H]3C1=O` (stereo partly drawn), the z-score was -0.511. For the compound `CN1C(=O)C2C=CC(C(O)C3CCCCC3)N(N(c3ccccc3)c3ccccc3)C2C1=O` (stereo not drawn), the z-score came out at 0.721.

For the compound `CC(C)(C)OC(=O)CC[C@]1(C(=O)O)COC(c2ccc(OCCCO)cc2)=N1`, the z-score amounted to 1.22. `O=C1O[C@H](c2ccccc2)[C@H](c2ccccc2)N2[C@H]1[C@@H](C(=O)N1CCN(c3ncccn3)CC1)[C@]1(C(=O)Nc3ccc(C#CCCO)cc31)[C@H]2c1ccc(OCCO)cc1` gave a z-score of -1.9.

With `CN1C(=O)C2C=CC(C(O)c3cccc4ccccc34)N(NC(=O)OC(C)(C)C)C2C1=O` (stereo not drawn), the z-score amounted to 0.99.

The next experiment addresses Homeobox protein Hox-A13 (Mus musculus) (UniProt Q62424). Nature of the experiment: inhibitors of HoxA13-DNA binding, primary screen, biochemical, fluorescence polarization, labeled oligonucleotide (AID 1185). The conditions noted are these: 15 min, higher = more signal, called active from +8 up or from −8 down. On the technique in general: Fluorescence polarisation rises when a labelled molecule tumbles more slowly, as on binding a larger partner.
Regarding `C=CCN1C(=O)[C@@]2(O[C@@H](CCO)[C@H]([Si](C)(C)c3ccc(OC)cc3)[C@H]2C)c2cc(NC(=O)[C@H](C)O)ccc21`, the z-score was -5.68 (inactive). For `COC(=O)[C@@]1(Cc2ccc(OC)cc2)[C@H]2c3cc(C(=O)N4CCCC4)n(CCF)c3C[C@H]2CN1C(=O)c1ccccc1`, the z-score is -5.44 (inactive). `O=C1N(Cc2ccccc2)c2ccccc2[C@H]2OC(c3ccc(OCCCO)cc3)=N[C@@]12CCS(=O)(=O)c1ccccc1`: the z-score is -1.54 (inactive).

As to `CC(=O)NCCCC[C@@H]1NC(=O)[C@@H]2C[C@H](C(=O)NCCCC[N+](C)(C)C)[C@H](c3cccc(OCCO)c3)N2C1=O`, the z-score is -2.25 (inactive). With `COCCCNC(=O)[C@@]1(Cc2ccccc2I)c2ccccc2C(=O)N(Cc2ccccc2Cl)[C@H]1c1ccc(CO)cc1`, the z-score was -4.93 (inactive). The same measure, in the same setting: to `COCCCNC(=O)[C@@]1(Cc2ccccc2CN=[N+]=[N-])N=C(c2ccc(OCCCO)cc2)O[C@H]1c1ccccc1N=[N+]=[N-]` belongs -2.62 (inactive); to `NCCCCCCNC(=O)[C@H]1C[C@H]2C(=O)N3CCC[C@H]3C(=O)N2[C@H]1c1ccc(O)cc1`, -2.4 (inactive); to `C=C(/C(=C/C[C@@H](OC(=O)c1ccncc1)c1cccc(OCCO)c1)c1cc(C(=O)OC)ccc1OC)C(C)C`, -3.8 (inactive).

Consider `CN1C(=O)C2C=CC(C(O)COCc3ccccc3)N(Nc3ccccc3)C2C1=O` (stereo not drawn), for which the z-score is -2.91 (inactive). Turning to `C=C[C@@H](O)[C@H]1CC(c2ccccc2)=NO1`, the z-score was -0.345 (inactive). On to `COC(=O)[C@@]1(Cc2ccc(OC)cc2)[C@H]2c3cc(C(=O)N(C)C)n(CCF)c3C[C@H]2CN1C(=O)c1ccccc1`, for which the z-score was -3.59 (inactive). For `C=CCC(OC(C)=O)[C@@H]1[C@@H](N(Cc2ccc(-c3cccc(C(F)(F)F)c3)o2)C(=O)c2cccc3ccccc23)c2cc(OCCCO)ccc2N1C(=O)c1ccc(-c2ccccc2)cc1` (stereo partly drawn), the z-score was -2.39 (inactive).

On to `COc1cc(NN2C(C(O)c3ccc(I)cc3)C=CC3C(=O)N(C)C(=O)C32)cc(OC)c1OC` (stereo not drawn), for which the z-score is -1.63 (inactive). `C=CCC(OC(C)=O)[C@@H]1[C@@H](N(Cc2cccc3ccccc23)C(=O)Cc2ccc(F)cc2)c2cc(OCCCO)ccc2N1C(=O)Cc1ccc(OC)cc1` (stereo partly drawn): the z-score is -0.902 (inactive). Still for that read-out and setting: under `C=CCOC(=O)[C@@H]1[C@H]2C(=O)O[C@H](c3ccccc3)[C@H](c3ccccc3)N2[C@H](c2ccc(OCCOC(=O)[C@H]3C[C@H]4C(=O)N[C@@H](Cc5ccccc5)C(=O)N4[C@H]3c3cccc(OCCO)c3)cc2)[C@@]12C(=O)Nc1ccc(I)cc12` stands 6.79 (inactive); under `CC(C)c1ccc(NN2C(C(O)c3cccs3)C=CC3C(=O)N(c4ccccc4)C(=O)C32)cc1` (stereo not drawn), -3.33 (inactive). `CC1CC/C=C\[C@H]2OC34C=CCN(Cc5ccccc5)C(=O)[C@H]3N(CCO)C(=O)[C@@H]4C2C(=O)O1` (stereo partly drawn): the z-score was -4.51 (inactive).

`COCCOC(=O)N1C(=O)[C@@]2(c3cc(C#CC4(O)CCCCCC4)ccc31)[C@H](C(=O)N1CCc3cc(OC)c(OC)cc3C1)[C@H]1C(=O)O[C@H](c3ccccc3)[C@H](c3ccccc3)N1[C@@H]2c1ccccc1OCCO`: the z-score was 0.772 (inactive).

In the case of `COc1ccc([Si](C)(C)[C@H]2[C@H](CC(=O)N3CCC[C@H]3CO)O[C@@]3(C(=O)N(Cc4ccc(N5C(=O)c6cccc7cccc5c67)cc4)c4ccccc43)[C@@H]2C)cc1`, the z-score is -3.9 (inactive).

As to `C=C(C(=O)CC[C@H](OC(=O)c1cccnc1)c1ccc(OCCO)cc1)C(C)C`, the z-score is -4.81 (inactive). Same read-out and setting: to `COC(=O)[C@@]1(Cc2ccccc2)[C@H]2c3cc(C(=O)N4CCCC4)n(CCO)c3C[C@H]2CN1C(=O)c1ccccc1` belongs -0.89 (inactive); to `C=CCNC(=O)[C@H]1[C@@H]2C(=O)O[C@@H](c3ccccc3)[C@@H](c3ccccc3)N2[C@@H](c2ccc(OCCO)cc2)[C@]12C(=O)N(C(=O)OCCOC)c1ccc(C#CC3=CCCCC3)cc12`, 2.62 (inactive); to `O=C1C2C=CC(C(O)c3cccc4ccccc34)N(Nc3ccccc3)C2C(=O)N1c1ccccc1` (stereo not drawn), -0.231 (inactive). Still for that read-out and setting: under `Cc1ccc(S[C@]2(C(=O)O)CC(=O)N(C3CCCCC3)[C@@H]2c2ccc(CO)cc2)cc1` stands -3.31 (inactive); under `CC(=O)NCCCC[C@@H]1NC(=O)[C@H]2C[C@@H](C(=O)NCCCCCN)[C@@H](c3cccc(OCCO)c3)N2C1=O`, -2.28 (inactive); under `C=C(CCCC)/C(=C/C[C@@H](OC(=O)c1ccncc1)c1ccccc1OCCO)c1cc(C(=O)OC)ccc1OC`, -3.47 (inactive). For the compound `C=CC[C@]1(C(=O)N2CCOCC2)N=C(c2ccc(OCCCO)cc2)O[C@H]1c1ccccc1CN=[N+]=[N-]`, the z-score was -4.04 (inactive). `C=C(C)[C@@H]1CC=C(C(O)C2C=CC3C(=O)N(C4CCCCC4)C(=O)C3N2Nc2ccc(OC)cc2)CC1` (stereo partly drawn): the z-score is -3.47 (inactive). Regarding `CC1(C)[C@@H]2CC(C(O)C3C=CC4C(=O)N(c5ccccc5)C(=O)C4N3Nc3ccccc3F)=C[C@@H]1C2` (stereo partly drawn), the z-score was -2.4 (inactive).

On to `[N-]=[N+]=NCc1ccccc1[C@H]1OC(c2ccc(OCCCO)cc2)=N[C@@]1(Cc1ccccc1N=[N+]=[N-])C(=O)N1CCCCC1`, for which the z-score was -0.972 (inactive). For `CC(C)N1CC=CC23O[C@@H]4C=CCOC(=O)[C@@H]4[C@H]2C(=O)N(CCCCCCO)[C@@H]3C1=O` (stereo partly drawn), the z-score is -3.69 (inactive). As to `CN1C(=O)C2C=CC(C(O)C3CCCCC3)N(N(c3ccccc3)c3ccccc3)C2C1=O` (stereo not drawn), the z-score is -4.01 (inactive).

With `CC(C)(C)OC(=O)CC[C@]1(C(=O)O)COC(c2ccc(OCCCO)cc2)=N1`, the z-score is -1.32 (inactive). Take `O=C1O[C@H](c2ccccc2)[C@H](c2ccccc2)N2[C@H]1[C@@H](C(=O)N1CCN(c3ncccn3)CC1)[C@]1(C(=O)Nc3ccc(C#CCCO)cc31)[C@H]2c1ccc(OCCO)cc1`: the z-score was -0.587 (inactive). Still for that read-out and setting: under `CN1C(=O)C2C=CC(C(O)c3cccc4ccccc34)N(NC(=O)OC(C)(C)C)C2C1=O` (stereo not drawn) stands -3.88 (inactive).
